SMILES strings stand for the structures. Inconclusive results are not listed. Calls of active or inactive are those of the source. Calls follow the shape of the dose curve; as a rule, active = well fitted curve in the direction sought with a large enough effect; inconclusive = small, poorly fitted or top-dose-only effect, or another doubt; inactive = no such curve, though single readings can be large; an effect the other way counts as inactive or inconclusive.

Data on 27 compounds can be found in PubChem BioAssay (NCATS).

A short description of assay [1]: qHTS of pediatric cancer cell lines to identify multiple opportunities for drug repurposing: Primary screen for TC32 cells (AID 1347089). Also: nearly all actives have a fitted effect of over 60% in size. An outline of the steps: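 Luminescent ATP read-out (CellTiter-Glo) of metabolically active TC32 cells after 48 h exposure. Concentration-response curves came from 11-point (MIPE, 0.78 nM–46 µM) or 8-point (NPC, 0.59 nM–46 µM) primary titrations; follow-up used 11 points.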
A general note: Quantitative high-throughput screening tests each substance at several concentrations.

The nature of assay [2]: qHTS of pediatric cancer cell lines to identify multiple opportunities for drug repurposing: Primary screen for SJ-GBM2 cells (AID 1347091). In short, it runs like this:
(§1)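 Eight- or eleven-point concentration series, 48 h treatment at 37 degrees C in growth media; readout CellTiter-Glo luminescence. Potency and efficacy were taken from the concentration-response curves.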

A short description of assay [3]: qHTS of pediatric cancer cell lines to identify multiple opportunities for drug repurposing: Primary screen for SK-N-MC cells (AID 1347093). An outline of the steps: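 Metabolically active cells were quantified by ATP-dependent luminescence (CellTiter-Glo, 15 min at room temperature) following 48 h treatment. Cells had been plated at 500-1,000 per well and settled for 5 h beforehand.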

Assay [4] is described as follows: qHTS of pediatric cancer cell lines to identify multiple opportunities for drug repurposing: Primary screen for NB-EBc1 cells (AID 1347095). In short, it runs like this: (§2)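 500-1,000 cells/well; 5 h pre-incubation 37 °C/5% CO2; compound pinned; 48 h; CellTiter-Glo, 15 min RT; luminescence. MIPE 11-pt from 0.78 nM, NPC 8-pt from 0.59 nM final. Bortezomib 2.3 µM final as positive control.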

A short description of assay [5]: qHTS of pediatric cancer cell lines to identify multiple opportunities for drug repurposing: Primary screen for A673 cells (AID 1347092). Also: nearly all actives have a fitted effect of over 45% in size. An outline of the steps:
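Cell viability of A673 measured by CellTiter-Glo ATP luminescence after 48 hours compound exposure. Dilution series spanned 0.78 nM to 46 µM (MIPE, 11-point) or 0.59 nM to 46 µM (NPC, 8-point); bortezomib 2.3 uM positive control.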

Assay [6] in a line: qHTS of pediatric cancer cell lines to identify multiple opportunities for drug repurposing: Primary screen for U-2 OS cells (AID 1347096). Also: nearly all actives have a fitted effect of over 50% in size. An outline of the steps: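 Cells (500-1,000/well) in growth media were settled 5 h at 37 degrees C, then given compounds for 48 h. Viability was read as CellTiter-Glo luminescence. Primary runs used MIPE at 11 points (0.78 nM-46 µM) and NPC at 8 points (0.59 nM-46 µM); follow-ups used 11 points.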

Assay [7] in a line: qHTS of pediatric cancer cell lines to identify multiple opportunities for drug repurposing: Primary screen for DAOY cells (AID 1347090). Also: nearly all actives have a fitted effect of over 55% in size. In short, it runs like this:
as §1

Assay [8] in a line: qHTS of pediatric cancer cell lines to identify multiple opportunities for drug repurposing: Primary screen for BT-37 cells (AID 1347094). An outline of the steps: as §2
Potency is read from the fitted curve at half-maximal effect.

In the case of `CC1(C)CC(=O)c2c(C(F)(F)F)nn(-c3ccc(C(N)=O)c(NC4CCC(OC(=O)CN)CC4)c3)c2C1` (stereo not given), the Potency in assay [1] was 0.739 µM (active); in assay [2], 0.332 µM (active); in assay [3], 0.166 µM (active); in assay [4] it was 0.296 µM (active).
`O=C(NCCS(=O)(=O)c1ccc(C(F)(F)F)cn1)c1ccc(Cl)cc1`: the Potency entry in assay [1], in assay [2], in assay [5], in assay [4] and in assay [6] was “inactive” each time.
With `O=C(O)c1ccc2cc(-c3ccc(O)c(C45CC6CC(CC(C6)C4)C5)c3)ccc2c1`, the Potency in assay [7] was 0.469 µM (active); in assay [2] it was 0.148 µM (active); in assay [5], 2.35 µM (active); in assay [3], 0.372 µM (active); in assay [8], 0.863 µM (active); in assay [4], 0.209 µM (active). In assay [6], the Potency entry was “inactive”.
With `Cc1cc(Nc2nc(N[C@@H](C)c3ccc(F)cc3)c(C#N)cc2F)n[nH]1`, the values for the Potency in assay [1], in assay [5] and in assay [4] were 2.62 µM (active), 1.18 µM (active) and 0.662 µM (active), respectively. The Potency entry in assay [6] was “inactive”.
Take `CNC(=O)c1ccc(-c2cnc3ncc(Cc4ccc5ncccc5c4)n3n2)cc1F`: the Potency result in assay [1], in assay [8] and in assay [6] was “inactive” throughout.
Turning to `Clc1ccc2ncc(-c3cccc(NC4CNC4)n3)n2c1`, the Potency entry in assay [1] and in assay [6] was “inactive” each time. The Potency in assay [2] is 11.8 µM (active); in assay [3], 7.43 µM (active); in assay [8], 17.2 µM (active); in assay [4] it was 1.48 µM (active).
On to `C[C@@H](Oc1cc(-n2cnc3ccc(CN4CCN(C)CC4)cc32)sc1C(N)=O)c1ccccc1C(F)(F)F`, for which the Potency in assay [1] is 0.294 µM (active); in assay [3], 0.105 µM (active); in assay [4], 0.0469 µM (active); in assay [6], 29.6 µM (active).
As to `COc1ccc(OC)c(-c2nnc3ccc(-c4ccc(OC)c(O[C@@H]5CCOC5)c4)nn23)c1`, the Potency result in assay [1] and in assay [4] was “inactive” in each case. Also, the Potency was 14.8 µM (active) in assay [5] and 18.7 µM (active) in assay [3].
For `COc1c(OCCCN2CCOCC2)ccc2c3n(c(=NC(=O)c4cnc(N)nc4)nc12)CCN3`, the Potency was 2.55 µM (active) in assay [1], 2.04 µM (active) in assay [2], 0.0288 µM (active) in assay [3] and 0.102 µM (active) in assay [4]. In assay [6], the Potency result was “inactive”.
On to `CC(=O)Nc1sc2c(c1-c1nc3ccccc3s1)CNC2`, for which the Potency entry in assay [1] and in assay [6] was “inactive” each time. Besides, the figures for the Potency in assay [5], in assay [8] and in assay [4] were 18.7 µM (active), 15.3 µM (active) and 2.35 µM (active), respectively.
Turning to `CN(C)c1nc(Cc2ccc(NC(=O)c3ccc4ccccc4c3)cc2)nc(Cl)c1CC(=O)O`, the Potency entry in assay [1], in assay [2], in assay [8], in assay [4] and in assay [6] was “inactive” in each case.
As for `COC(=O)[C@]12CCC(C)(C)C[C@@H]1[C@@H]1C(=O)C=C3[C@@]4(C)C=C(C#N)C(=O)C(C)(C)[C@@H]4CC[C@@]3(C)[C@]1(C)CC2`, the Potency in assay [7] is 0.59 µM (active); in assay [2] it was 0.235 µM (active); in assay [5] it was 0.372 µM (active); in assay [3] it was 0.372 µM (active); in assay [8], 0.685 µM (active); in assay [4] it was 0.264 µM (active). Also, the Potency in assay [6] was 0.935 µM (active).
With `CC(C)(C)c1cc(NC(=O)Nc2ccc(-c3cn4c(n3)sc3cc(OCCN5CCOCC5)ccc34)cc2)no1`, the Potency entry in assay [1] and in assay [6] was “inactive” throughout. In addition, the Potency in assay [3] is 0.743 µM (active); in assay [4], 16.6 µM (active).
On to `N#CCNC(=O)c1ccc(-c2ccnc(Nc3ccc(N4CCOCC4)cc3)n2)cc1`, for which the Potency was 14.8 µM (active) in assay [7]; 13.2 µM (active) in assay [2]; 7.43 µM (active) in assay [5]; 4.69 µM (active) in assay [3]; 21.7 µM (active) in assay [8]. In assay [6], the Potency result is “inactive”.
In the case of `CC(C)c1noc(N2CCC(COc3ccc(-c4ccc(S(C)(=O)=O)cc4)nc3)CC2)n1`, the Potency entry in assay [1], in assay [3], in assay [4] and in assay [6] was “inactive” in each case.
Turning to `C[C@@H]1CN(CC(=O)Nc2ccc3c(c2)Cc2cccc(-c4cc(=O)cc(N5CCOCC5)o4)c2S3)C[C@H](C)O1`, the Potency entry in assay [1] was “inactive”. Moreover, the values for the Potency in assay [2], in assay [3] and in assay [4] were 14.8 µM (active), 4.18 µM (active) and 18.7 µM (active), respectively.
Consider `Cc1ccc(C(N)=O)cc1Nc1nccc(-c2cn(C(C)C)c3cnccc23)n1`, for which the Potency in assay [7] is 11.8 µM (active); in assay [2], 7.43 µM (active); in assay [5], 3.72 µM (active); in assay [3], 5.9 µM (active); in assay [8] it was 9.68 µM (active); in assay [4] it was 4.18 µM (active). Besides, the Potency result in assay [6] was “inactive”.
Turning to `COC(=O)C[C@](O)(CCCC(C)(C)O)C(=O)O[C@@H]1C(OC)=C[C@]23CCCN2CCc2cc4c(cc2[C@H]13)OCO4`, the Potency result in assay [1], in assay [2], in assay [5], in assay [8], in assay [4] and in assay [6] was “inactive” in each case.
As for `CC(=O)OCC(=O)[C@@]1(O)[C@H](C)C[C@H]2[C@@H]3C=C(C)C4=Cc5c(cnn5-c5ccccc5)C[C@]4(C)[C@@H]3[C@@H](O)C[C@@]21C`, the Potency in assay [7] is 11.8 µM (active); in assay [2] it was 5.26 µM (active); in assay [5], 2.96 µM (active); in assay [3] it was 1.18 µM (active); in assay [8] it was 19.3 µM (active); in assay [4] it was 3.72 µM (active). In assay [6], the Potency was 18.7 µM (active).
With `Cc1coc2c1C(=O)C(=O)c1c-2ccc2c1CCCC2(C)C`, the Potency result in assay [1] and in assay [6] was “inactive” each time. The Potency in assay [3] was 8.33 µM (active); in assay [8], 21.7 µM (active); in assay [4], 8.33 µM (active).
As for `CC1(O)CC(c2nc(-c3ccc4ccc(-c5ccccc5)nc4c3)c3c(N)nccn23)C1` (stereo not given), the Potency is 10.5 µM (active) in assay [2]; 23.5 µM (active) in assay [5]; 0.0418 µM (active) in assay [3]; 19.3 µM (active) in assay [8]; 0.662 µM (active) in assay [4].
As to `CN(C)CCCN=c1c2ccccc2n(C)c2[nH]c(=O)n(C)c(=O)c12`, the Potency is 23.5 µM (active) in assay [7]; 1.87 µM (active) in assay [2]; 2.96 µM (active) in assay [3]; 4.85 µM (active) in assay [8]; 0.743 µM (active) in assay [4]. In addition, the Potency result in assay [6] is “inactive”.
In the case of `O=C(CCCCCCC(=O)Nc1ccc([C@H]2O[C@@H](CSc3nc(-c4ccccc4)c(-c4ccccc4)o3)C[C@@H](c3ccc(CO)cc3)O2)cc1)NO`, the Potency in assay [7] is 11.8 µM (active); in assay [5], 4.69 µM (active); in assay [3], 8.33 µM (active); in assay [8] it was 15.3 µM (active); in assay [4], 8.33 µM (active). Besides, in assay [6], the Potency entry is “inactive”.
Take `COC(=O)C1=C(C)NC(C)=C(C(=O)OCCN2CCN(C(c3ccccc3)c3ccccc3)CC2)C1c1cccc([N+](=O)[O-])c1` (stereo not given): in assay [3], the Potency was 6.68 µM (active). For the same compound, the Potency entry in assay [6] is “inactive”.
`O=C(c1ccc(Nc2nccc(-c3cc4ccccc4s3)n2)cc1)N1CCC(N2CCCC2)CC1`: the Potency in assay [7] is 23.5 µM (active); in assay [2] it was 13.2 µM (active); in assay [5], 7.43 µM (active); in assay [8], 24.3 µM (active); in assay [4], 23.5 µM (active); in assay [6] it was 23.5 µM (active).
For the compound `Cc1cc(Nc2cc(CN3CCOCC3)c3nc(C)c(Cc4ccc(Cl)cc4F)n3n2)n[nH]1`, the Potency is 23.5 µM (active) in assay [7], 23.5 µM (active) in assay [2], 5.9 µM (active) in assay [5] and 4.18 µM (active) in assay [4]. The Potency result in assay [6] is “inactive”.
Regarding `CC(=O)c1c(C)c2cnc(Nc3ccc(N4CCNCC4)cn3)nc2n(C2CCCC2)c1=O`, the Potency was 20.9 µM (active) in assay [3], 24.3 µM (active) in assay [8] and 20.9 µM (active) in assay [4].
